In all, about 310,000 compounds went through this assay and about 14,000 (4.5%) showed an effect of 50% or more. Effects have a minus sign here. What follows is part of a selection rich in strong results, with near analogues and random picks from the rest.
Target: human ether-à-go-go-related gene (hERG) potassium channel (human, UniProt Q12809)
Assay: primary screen, population patch clamp on CHO cells stably expressing hERG; higher = less effect of the substance
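Note: peak tail current of the secondary pulse compared with the same well before compound.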

Chain of human ether-à-go-go-related gene (hERG) potassium channel (Q12809 whole entry, looked up): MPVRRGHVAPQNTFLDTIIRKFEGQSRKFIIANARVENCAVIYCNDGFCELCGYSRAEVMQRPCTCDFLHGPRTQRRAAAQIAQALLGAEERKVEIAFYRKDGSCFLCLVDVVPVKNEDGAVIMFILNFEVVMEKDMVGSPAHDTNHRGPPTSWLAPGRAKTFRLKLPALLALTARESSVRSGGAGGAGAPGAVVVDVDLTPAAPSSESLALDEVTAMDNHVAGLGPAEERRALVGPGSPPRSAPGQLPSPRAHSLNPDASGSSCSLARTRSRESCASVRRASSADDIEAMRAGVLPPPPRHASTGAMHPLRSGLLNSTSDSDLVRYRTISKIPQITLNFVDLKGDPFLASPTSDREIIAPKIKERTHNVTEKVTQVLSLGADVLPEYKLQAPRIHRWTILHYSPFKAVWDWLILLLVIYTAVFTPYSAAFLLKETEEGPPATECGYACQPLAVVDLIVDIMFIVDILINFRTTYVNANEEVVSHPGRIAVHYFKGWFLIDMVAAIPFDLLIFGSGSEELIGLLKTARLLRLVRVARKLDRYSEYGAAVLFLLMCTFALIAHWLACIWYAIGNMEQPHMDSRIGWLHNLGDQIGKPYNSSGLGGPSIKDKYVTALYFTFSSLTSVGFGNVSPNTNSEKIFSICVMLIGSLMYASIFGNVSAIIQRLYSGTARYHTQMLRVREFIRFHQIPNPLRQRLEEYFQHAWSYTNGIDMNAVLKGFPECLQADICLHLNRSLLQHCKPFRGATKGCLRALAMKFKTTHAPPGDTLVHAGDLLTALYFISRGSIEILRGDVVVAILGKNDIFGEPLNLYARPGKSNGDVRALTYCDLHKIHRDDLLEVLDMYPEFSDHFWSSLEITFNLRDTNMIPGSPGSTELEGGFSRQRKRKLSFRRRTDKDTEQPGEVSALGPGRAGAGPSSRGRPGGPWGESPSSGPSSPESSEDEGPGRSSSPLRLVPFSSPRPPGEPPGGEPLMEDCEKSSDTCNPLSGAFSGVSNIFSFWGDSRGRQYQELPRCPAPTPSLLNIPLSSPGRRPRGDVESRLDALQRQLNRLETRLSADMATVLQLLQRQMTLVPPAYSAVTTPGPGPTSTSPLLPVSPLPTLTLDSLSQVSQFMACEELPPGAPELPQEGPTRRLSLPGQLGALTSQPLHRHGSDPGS

| SMILES | hERG current change (%, negative = inhibition) at 10uM [%] |
| --- | --- |
| COc1ccccc1CNc1ncnc2cc(OC)c(OC)cc12 | -32 |
| COc1ccccc1C(=O)N/C(=C\c1cn(S(=O)(=O)N(C)C)c2ccccc12)C(=O)NCCCN1CCOCC1 | -7.58 |
| O=C(NCCSc1ncc(-c2ccc(F)cc2)[nH]1)c1ccco1 | -37.1 |
| CC(=O)Nc1ccc(CN2CCCC(CCC(=O)NCc3ccccc3F)C2)cc1 (centres unmarked) | -8.19 |
| Cl.OC1(CN2CCOCC2)C2CC3CC(C2)CC1C3 (centres unmarked) | 11 |
| COC(=O)C(C#N)c1nc2ccccc2nc1N1CCCC1 (centres unmarked) | -0.357 |
| COc1ccc(C2=NN(C(=O)CN3CCCC3)C(c3ccc(OC)cc3)C2)cc1 (centres unmarked) | -40.7 |
| O=C(c1ccco1)N1CCN(c2nc(-c3ccc(F)cc3)cs2)CC1 | -34.9 |
| Cc1ccc(N(C(=O)c2ccc(S(=O)(=O)N3CCCC3)cc2)C2C=CS(=O)(=O)C2)cc1 (centres unmarked) | -32.9 |
| CCC(=NCCO)c1c(O)n(C2CCCCC2)c(=O)[nH]c1=O | -14.6 |
| C/C(=N\OCC(=O)OC(C)C(=O)Nc1ccc(C(N)=O)cc1)c1ccc2c(c1)OCO2 (centres unmarked) | 9.34 |
| Cc1ccc(Cn2c(=O)c3c(nc4n3CCN4Cc3ccco3)n(C)c2=O)cc1 | -17.9 |
| Cc1ccc(C(=O)Nc2cccc(C(F)(F)F)c2)cc1Nc1cncnc1.O=C(O)C(F)(F)F | -74.3 |
| O=C(Nc1cccc(-c2cscn2)c1)C1CCN(Cc2ccsc2)CC1 | -65 |
| COc1ccc(Cl)cc1NC(=O)C1CCCN(S(C)(=O)=O)C1 (centres unmarked) | 5.29 |
| COCCN(CC1CCCN(C2Cc3ccccc3C2)C1)C(=O)c1ccc(C(C)=O)cc1 (centres unmarked) | -78.6 |
| COc1ccc(CN2CCN(Cc3ccccc3)C(CCO)C2)cc1OC (centres unmarked) | -30.7 |
| NC(=O)c1ccc(NC(=O)CNCc2ccccc2Cl)cc1 | 8.82 |
| Cc1ccccc1N1CCN(C2CCCN(C(=O)c3cc(CC(C)C)nn3C)C2)CC1 (centres unmarked) | -31.7 |
| Cc1ccc(S(=O)(=O)N(C)CC(=O)OCC(=O)c2c(N)n(C)c(=O)n(C)c2=O)cc1 | -47.1 |
| CC(C)(C)c1nc2c(Br)cc(Br)cc2c(=O)o1 | 18.9 |
| CC1CCCC(NCC(O)COC(c2ccc(F)cc2)c2ccc(F)cc2)C1C (centres unmarked) | -71.6 |
| COc1cc(/C=N/Nc2cccc(C)c2)ccc1OC(=O)c1ccco1 | 23.4 |
| COc1ccc(-c2cc3ccccc3n2CC(O)CN2CCCCC2)cc1.O=C(O)C(=O)O (centres unmarked) | -79.6 |
| Fc1ccccc1-c1csc(=Nc2cccnc2)n1CCCn1ccnc1 | -60.1 |
| O=C(Nc1ccc(NC(=O)c2ccc([N+](=O)[O-])o2)cc1Cl)c1ccco1 | 9.42 |
| COc1ccc(S(=O)(=O)NCc2cccnc2)cc1C(=O)Nc1ccccc1 | -47.9 |
| CCCn1c2ccccc2c2cnn(CC(=O)NCCN(CC)CC)c(=O)c21 | -66.6 |
| CC(=O)c1sc2nsc(SCCN3CCCC3)c2c1N | -0.32 |

Source: PMC4336329 (PLoS ONE, 2015)
